# Experimental data as given in ChEMBL document CHEMBL1961873, “Compounds: GSK PKIS; Assays: Nanosyn kinase panel” (2012).
# Experiments:
# [1] = target: Ribosomal protein S6 kinase alpha-6 (Homo sapiens) (UniProt Q9UK32); details: at 1 µM;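 note: each value is a mean inhibition of RSK4 from a GSK PKIS panel screen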
# [2] = target: T1, Serine/threonine-protein kinase Sgk1 (Homo sapiens) (UniProt O00141); details: at 0.1 µM
# T1 sequence (whole entry): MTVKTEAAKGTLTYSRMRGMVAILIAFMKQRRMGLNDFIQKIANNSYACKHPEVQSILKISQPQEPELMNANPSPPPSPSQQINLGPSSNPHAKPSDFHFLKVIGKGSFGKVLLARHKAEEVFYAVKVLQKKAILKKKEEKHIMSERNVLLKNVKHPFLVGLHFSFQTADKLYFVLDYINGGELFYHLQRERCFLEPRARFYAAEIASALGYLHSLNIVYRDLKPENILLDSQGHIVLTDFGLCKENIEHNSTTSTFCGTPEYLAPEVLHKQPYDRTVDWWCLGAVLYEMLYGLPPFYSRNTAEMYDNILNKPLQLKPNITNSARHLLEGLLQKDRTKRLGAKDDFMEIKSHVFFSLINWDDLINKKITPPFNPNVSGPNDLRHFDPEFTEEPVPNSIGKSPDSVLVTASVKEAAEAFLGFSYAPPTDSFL
# [3] = target: T1, Serine/threonine-protein kinase Sgk1 (Homo sapiens); details: at 1 µM
# [4] = target: T2, Serine/threonine-protein kinase Sgk2 (Homo sapiens) (UniProt Q9HBY8); details: at 0.1 µM
# T2 sequence (whole entry): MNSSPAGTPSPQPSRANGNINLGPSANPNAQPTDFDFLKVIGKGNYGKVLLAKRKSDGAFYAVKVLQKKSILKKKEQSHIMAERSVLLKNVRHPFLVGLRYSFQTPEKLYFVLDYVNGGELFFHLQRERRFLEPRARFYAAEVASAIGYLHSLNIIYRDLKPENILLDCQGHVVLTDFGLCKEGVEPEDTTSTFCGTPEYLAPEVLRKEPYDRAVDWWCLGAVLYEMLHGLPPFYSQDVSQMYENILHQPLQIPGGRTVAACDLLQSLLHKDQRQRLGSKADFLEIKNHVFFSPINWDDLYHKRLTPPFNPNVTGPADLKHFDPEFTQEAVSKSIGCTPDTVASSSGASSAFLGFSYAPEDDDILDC
# [5] = target: T2, Serine/threonine-protein kinase Sgk2 (Homo sapiens); details: at 1 µM
# [6] = target: T3, Serine/threonine-protein kinase Sgk3 (Homo sapiens) (UniProt Q96BR1); details: at 0.1 µM
# T3 sequence (whole entry): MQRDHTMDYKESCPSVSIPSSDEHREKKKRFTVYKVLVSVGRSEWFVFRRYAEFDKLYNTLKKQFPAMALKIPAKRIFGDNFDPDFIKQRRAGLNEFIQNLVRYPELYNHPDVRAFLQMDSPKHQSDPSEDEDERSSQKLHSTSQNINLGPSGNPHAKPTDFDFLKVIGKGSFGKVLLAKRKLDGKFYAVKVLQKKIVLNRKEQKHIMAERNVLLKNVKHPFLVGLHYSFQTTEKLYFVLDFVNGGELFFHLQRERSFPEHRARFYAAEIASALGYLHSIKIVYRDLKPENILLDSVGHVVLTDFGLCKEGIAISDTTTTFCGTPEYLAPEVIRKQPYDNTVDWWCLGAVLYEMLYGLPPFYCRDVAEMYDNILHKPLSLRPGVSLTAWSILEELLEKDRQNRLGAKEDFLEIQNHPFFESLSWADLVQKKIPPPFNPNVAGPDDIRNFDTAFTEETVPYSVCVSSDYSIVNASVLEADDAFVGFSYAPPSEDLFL
# [7] = target: T3, Serine/threonine-protein kinase Sgk3 (Homo sapiens); details: at 1 µM
# [8] = target: 5'-AMP-activated protein kinase catalytic subunit alpha-1 (Homo sapiens) (UniProt Q13131); details: at 0.1 µM
# Chain of 5'-AMP-activated protein kinase catalytic subunit alpha-1 (Homo sapiens) (Q13131 whole entry, looked up): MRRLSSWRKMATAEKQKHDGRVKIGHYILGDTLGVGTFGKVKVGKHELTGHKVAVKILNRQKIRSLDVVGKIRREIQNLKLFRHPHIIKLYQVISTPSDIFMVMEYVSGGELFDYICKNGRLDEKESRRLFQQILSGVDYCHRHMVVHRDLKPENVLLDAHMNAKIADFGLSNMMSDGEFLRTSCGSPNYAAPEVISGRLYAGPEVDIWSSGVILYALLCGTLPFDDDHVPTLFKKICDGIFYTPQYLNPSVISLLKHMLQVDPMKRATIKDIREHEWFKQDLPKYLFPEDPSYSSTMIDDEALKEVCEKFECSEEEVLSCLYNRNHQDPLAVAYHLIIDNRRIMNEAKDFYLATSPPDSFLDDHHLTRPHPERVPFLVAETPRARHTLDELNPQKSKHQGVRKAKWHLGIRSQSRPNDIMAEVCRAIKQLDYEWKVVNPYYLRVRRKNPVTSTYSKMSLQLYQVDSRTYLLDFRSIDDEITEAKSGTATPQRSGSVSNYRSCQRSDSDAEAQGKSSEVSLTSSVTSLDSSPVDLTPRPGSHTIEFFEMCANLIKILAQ
# [9] = target: 5'-AMP-activated protein kinase catalytic subunit alpha-1 (Homo sapiens) (UniProt Q13131); details: at 1 µM
# [10] = target: 5'-AMP-activated protein kinase catalytic subunit alpha-2 (Homo sapiens) (UniProt P54646); details: at 0.1 µM
# Chain of 5'-AMP-activated protein kinase catalytic subunit alpha-2 (Homo sapiens) (P54646 whole entry, looked up): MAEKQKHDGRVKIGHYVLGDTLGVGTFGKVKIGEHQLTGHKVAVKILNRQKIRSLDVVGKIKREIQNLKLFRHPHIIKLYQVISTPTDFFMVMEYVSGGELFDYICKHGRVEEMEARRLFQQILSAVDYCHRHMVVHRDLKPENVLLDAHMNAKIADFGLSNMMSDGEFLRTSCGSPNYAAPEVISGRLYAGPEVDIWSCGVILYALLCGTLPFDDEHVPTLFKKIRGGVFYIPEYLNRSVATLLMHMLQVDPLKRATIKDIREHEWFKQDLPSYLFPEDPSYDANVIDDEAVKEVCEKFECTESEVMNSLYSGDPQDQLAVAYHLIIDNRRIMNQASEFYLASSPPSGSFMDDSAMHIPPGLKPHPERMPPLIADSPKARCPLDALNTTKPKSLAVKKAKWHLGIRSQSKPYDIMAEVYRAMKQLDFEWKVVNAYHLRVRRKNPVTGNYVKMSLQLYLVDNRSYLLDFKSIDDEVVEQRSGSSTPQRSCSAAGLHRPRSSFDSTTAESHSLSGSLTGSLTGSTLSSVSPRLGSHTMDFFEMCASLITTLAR
# [11] = target: 5'-AMP-activated protein kinase catalytic subunit alpha-2 (Homo sapiens) (UniProt P54646); details: at 1 µM
# [12] = target: T4, NUAK family SNF1-like kinase 1 (Homo sapiens) (UniProt O60285); details: at 0.1 µM
# T4 sequence (whole entry): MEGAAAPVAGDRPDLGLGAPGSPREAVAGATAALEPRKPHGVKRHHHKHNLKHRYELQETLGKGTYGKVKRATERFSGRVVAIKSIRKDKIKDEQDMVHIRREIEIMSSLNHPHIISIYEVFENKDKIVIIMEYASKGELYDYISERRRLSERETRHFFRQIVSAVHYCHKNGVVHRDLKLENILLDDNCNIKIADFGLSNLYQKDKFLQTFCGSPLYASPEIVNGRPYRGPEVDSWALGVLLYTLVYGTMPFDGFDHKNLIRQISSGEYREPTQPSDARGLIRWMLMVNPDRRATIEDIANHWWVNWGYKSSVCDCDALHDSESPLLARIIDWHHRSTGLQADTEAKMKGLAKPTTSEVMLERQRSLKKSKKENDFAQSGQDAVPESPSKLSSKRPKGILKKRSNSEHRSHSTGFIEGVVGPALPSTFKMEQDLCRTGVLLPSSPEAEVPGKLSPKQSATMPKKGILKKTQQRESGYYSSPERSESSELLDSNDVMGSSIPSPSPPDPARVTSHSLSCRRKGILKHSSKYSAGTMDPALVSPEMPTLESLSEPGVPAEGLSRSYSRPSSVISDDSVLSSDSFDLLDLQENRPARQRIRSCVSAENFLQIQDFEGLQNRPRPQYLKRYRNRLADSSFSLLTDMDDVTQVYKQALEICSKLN
# [13] = target: T4, NUAK family SNF1-like kinase 1 (Homo sapiens); details: at 1 µM
# [14] = target: T5, Serine/threonine-protein kinase BRSK1 (Homo sapiens) (UniProt Q8TDC3); details: at 0.1 µM
# T5 sequence (whole entry): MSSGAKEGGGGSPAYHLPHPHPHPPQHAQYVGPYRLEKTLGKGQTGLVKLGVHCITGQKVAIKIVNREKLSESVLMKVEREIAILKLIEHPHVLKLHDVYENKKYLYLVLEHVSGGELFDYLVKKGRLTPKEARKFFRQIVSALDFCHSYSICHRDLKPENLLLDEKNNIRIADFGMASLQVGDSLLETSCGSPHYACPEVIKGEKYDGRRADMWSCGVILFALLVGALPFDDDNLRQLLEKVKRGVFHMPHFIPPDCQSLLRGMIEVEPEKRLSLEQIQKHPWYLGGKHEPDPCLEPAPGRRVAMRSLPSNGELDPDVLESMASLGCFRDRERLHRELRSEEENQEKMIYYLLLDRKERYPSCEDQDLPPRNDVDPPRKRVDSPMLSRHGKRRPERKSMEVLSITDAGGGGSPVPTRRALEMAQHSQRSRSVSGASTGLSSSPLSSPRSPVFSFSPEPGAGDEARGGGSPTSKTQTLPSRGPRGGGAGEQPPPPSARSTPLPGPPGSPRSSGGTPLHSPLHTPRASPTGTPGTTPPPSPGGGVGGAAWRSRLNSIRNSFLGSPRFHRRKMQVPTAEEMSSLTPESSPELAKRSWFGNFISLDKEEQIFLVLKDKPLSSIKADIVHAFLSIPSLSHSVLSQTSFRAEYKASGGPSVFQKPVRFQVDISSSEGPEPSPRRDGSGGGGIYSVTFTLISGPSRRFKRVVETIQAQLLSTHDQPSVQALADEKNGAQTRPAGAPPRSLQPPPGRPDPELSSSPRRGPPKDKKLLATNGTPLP
# [15] = target: T5, Serine/threonine-protein kinase BRSK1 (Homo sapiens); details: at 1 µM
# [16] = target: T6, Serine/threonine-protein kinase BRSK2 (Homo sapiens) (UniProt Q8IWQ3); details: at 0.1 µM
# T6 sequence (whole entry): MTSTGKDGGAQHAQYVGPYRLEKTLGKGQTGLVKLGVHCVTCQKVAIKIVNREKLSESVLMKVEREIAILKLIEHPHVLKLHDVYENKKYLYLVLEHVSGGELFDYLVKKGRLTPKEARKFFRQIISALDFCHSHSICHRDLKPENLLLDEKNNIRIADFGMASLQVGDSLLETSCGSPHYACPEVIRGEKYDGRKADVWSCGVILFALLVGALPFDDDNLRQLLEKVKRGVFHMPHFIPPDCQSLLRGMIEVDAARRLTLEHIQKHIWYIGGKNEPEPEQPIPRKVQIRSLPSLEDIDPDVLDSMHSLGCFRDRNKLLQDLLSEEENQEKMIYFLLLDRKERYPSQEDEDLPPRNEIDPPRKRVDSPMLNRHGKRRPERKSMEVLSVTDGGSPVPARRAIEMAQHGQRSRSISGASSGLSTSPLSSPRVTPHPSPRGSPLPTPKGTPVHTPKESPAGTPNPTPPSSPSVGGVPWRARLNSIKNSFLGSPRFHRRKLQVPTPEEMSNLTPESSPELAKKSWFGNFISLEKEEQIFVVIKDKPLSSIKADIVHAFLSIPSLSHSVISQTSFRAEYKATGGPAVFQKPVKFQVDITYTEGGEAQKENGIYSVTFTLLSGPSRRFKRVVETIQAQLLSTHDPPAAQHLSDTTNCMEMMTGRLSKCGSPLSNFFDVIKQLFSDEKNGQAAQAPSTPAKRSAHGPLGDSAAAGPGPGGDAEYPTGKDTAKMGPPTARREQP
# [17] = target: T6, Serine/threonine-protein kinase BRSK2 (Homo sapiens); details: at 1 µM
# [18] = target: Calcium/calmodulin-dependent protein kinase type 1D (Homo sapiens) (UniProt Q8IU85); details: at 0.1 µM
# Chain of Calcium/calmodulin-dependent protein kinase type 1D (Homo sapiens) (Q8IU85 whole entry, looked up): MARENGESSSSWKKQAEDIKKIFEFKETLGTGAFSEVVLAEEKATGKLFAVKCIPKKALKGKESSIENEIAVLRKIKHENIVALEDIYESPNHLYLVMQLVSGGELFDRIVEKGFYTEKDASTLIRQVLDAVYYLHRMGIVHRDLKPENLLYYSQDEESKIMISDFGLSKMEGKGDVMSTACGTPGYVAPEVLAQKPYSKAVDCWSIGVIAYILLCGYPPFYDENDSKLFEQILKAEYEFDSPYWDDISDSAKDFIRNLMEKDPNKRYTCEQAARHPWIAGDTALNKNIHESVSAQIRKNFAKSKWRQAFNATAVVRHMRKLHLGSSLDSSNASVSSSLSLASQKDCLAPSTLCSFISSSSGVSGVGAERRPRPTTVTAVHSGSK
# [19] = target: Calcium/calmodulin-dependent protein kinase type 1D (Homo sapiens) (UniProt Q8IU85); details: at 1 µM
# [20] = target: Calcium/calmodulin-dependent protein kinase type II subunit alpha (Homo sapiens) (UniProt Q9UQM7); details: at 0.1 µM;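 note: reported values are averages (mean inhibition of CAMK2A)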
# Chain of Calcium/calmodulin-dependent protein kinase type II subunit alpha (Homo sapiens) (Q9UQM7 whole entry): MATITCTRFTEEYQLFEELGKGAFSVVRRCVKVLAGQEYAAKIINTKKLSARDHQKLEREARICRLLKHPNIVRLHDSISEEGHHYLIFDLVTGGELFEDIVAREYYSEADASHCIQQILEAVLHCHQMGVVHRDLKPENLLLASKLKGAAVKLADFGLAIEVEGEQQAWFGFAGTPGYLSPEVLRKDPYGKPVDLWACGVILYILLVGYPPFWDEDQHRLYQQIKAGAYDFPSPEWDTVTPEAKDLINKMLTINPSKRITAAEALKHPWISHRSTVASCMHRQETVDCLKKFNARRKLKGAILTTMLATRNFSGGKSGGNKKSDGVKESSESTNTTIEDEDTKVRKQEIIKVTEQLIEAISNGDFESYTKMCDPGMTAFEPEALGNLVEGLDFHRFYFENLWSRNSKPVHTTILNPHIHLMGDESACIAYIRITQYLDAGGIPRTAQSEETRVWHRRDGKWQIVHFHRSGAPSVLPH
# Chain of Ribosomal protein S6 kinase alpha-6 (Homo sapiens) (Q9UK32 whole entry): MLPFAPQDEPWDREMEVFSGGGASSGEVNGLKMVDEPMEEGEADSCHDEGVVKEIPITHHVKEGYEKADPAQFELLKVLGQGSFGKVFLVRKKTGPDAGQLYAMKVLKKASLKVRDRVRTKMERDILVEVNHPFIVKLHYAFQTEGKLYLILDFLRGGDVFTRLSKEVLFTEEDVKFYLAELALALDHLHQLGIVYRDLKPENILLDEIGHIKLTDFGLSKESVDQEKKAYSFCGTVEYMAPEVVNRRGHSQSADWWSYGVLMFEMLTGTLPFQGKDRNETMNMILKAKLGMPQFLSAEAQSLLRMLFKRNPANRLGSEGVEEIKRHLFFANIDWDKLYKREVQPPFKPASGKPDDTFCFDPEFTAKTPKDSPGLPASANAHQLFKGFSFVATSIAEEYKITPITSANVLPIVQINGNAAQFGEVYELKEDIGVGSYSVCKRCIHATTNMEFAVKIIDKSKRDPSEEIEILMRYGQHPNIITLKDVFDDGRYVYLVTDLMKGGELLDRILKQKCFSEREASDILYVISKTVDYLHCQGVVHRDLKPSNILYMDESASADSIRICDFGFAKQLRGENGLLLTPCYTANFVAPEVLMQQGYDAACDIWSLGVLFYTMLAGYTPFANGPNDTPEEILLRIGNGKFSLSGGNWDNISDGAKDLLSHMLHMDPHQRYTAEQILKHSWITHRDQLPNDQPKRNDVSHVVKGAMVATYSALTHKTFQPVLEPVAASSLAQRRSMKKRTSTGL
Structure (SMILES),inhibition [1],inhibition [2],inhibition [3],inhibition [4],inhibition [5],inhibition [6],inhibition [7],inhibition [8],inhibition [9],inhibition [10],inhibition [11],inhibition [12],inhibition [13],inhibition [14],inhibition [15],inhibition [16],inhibition [17],inhibition [18],inhibition [19],inhibition [20]
Cc1nnc(-c2ccc(C)c(-c3ccc(C(=O)NCc4ccc(Cl)cc4)cc3)c2)o1,2.38%,5.07%,3.26%,2.67%,6.19%,1.38%,5.66%,2.95%,3.4%,3.74%,3.56%,1%,4.79%,-2.13%,-2.87%,1.17%,2.51%,-1.49%,0.04%,2.6%
COc1ccc(C2=C(N3CCc4ccccc43)C(=O)NC2=O)cc1,4.12%,5.57%,2.06%,-2.15%,-5.83%,4.38%,1.94%,4.29%,5.67%,1.73%,5.49%,3.26%,9.32%,1.07%,3.32%,2.56%,3.2%,0.57%,1.29%,5.74%
COc1cc2ncn(-c3cc(OCc4ccccc4C(F)(F)F)c(C(C)=O)s3)c2cc1OC,1.71%,2.88%,2.59%,3.09%,3.04%,3.08%,2.17%,1.8%,2.83%,-0.02%,2.21%,-0.05%,3.5%,2.73%,4.41%,3.99%,4.95%,-0.05%,-0.22%,4.56%
O=C(Nc1n[nH]c2cc(-c3ccccc3)ccc12)C1CC1,3.11%,2.86%,5.38%,1.79%,1.73%,4.57%,3.95%,3.49%,4.22%,4.21%,7.53%,4.99%,2.6%,4.46%,21%,3.64%,19.7%,0.34%,-0.38%,3.14%
C[C@@H](Oc1cc(-n2cnc3ccc(OCC4CCN(C)CC4)cc32)sc1C(N)=O)c1ccccc1Cl,42.4%,2.62%,4.04%,4.94%,3.37%,2.38%,3.66%,6.05%,24.5%,8.96%,13.7%,30.2%,71.9%,28.5%,60%,38.5%,72.8%,1.56%,5.96%,6.36%
CCC(=O)Nc1ccc(C)c(-c2ccc(C(=O)NCC3CC3)cc2)c1,1.25%,1.88%,2.02%,1.32%,0.49%,2.14%,2.43%,1.31%,2.54%,4.95%,2.49%,0.85%,1.36%,1.35%,0.24%,1.47%,2.78%,0.77%,1.64%,1.27%
